The target of assay [1] is T1, Muscle, skeletal receptor tyrosine-protein kinase (Homo sapiens) (UniProt O15146).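 Also: reported value is the mean percent inhibition of MuSK kinase.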
T1 sequence (whole entry): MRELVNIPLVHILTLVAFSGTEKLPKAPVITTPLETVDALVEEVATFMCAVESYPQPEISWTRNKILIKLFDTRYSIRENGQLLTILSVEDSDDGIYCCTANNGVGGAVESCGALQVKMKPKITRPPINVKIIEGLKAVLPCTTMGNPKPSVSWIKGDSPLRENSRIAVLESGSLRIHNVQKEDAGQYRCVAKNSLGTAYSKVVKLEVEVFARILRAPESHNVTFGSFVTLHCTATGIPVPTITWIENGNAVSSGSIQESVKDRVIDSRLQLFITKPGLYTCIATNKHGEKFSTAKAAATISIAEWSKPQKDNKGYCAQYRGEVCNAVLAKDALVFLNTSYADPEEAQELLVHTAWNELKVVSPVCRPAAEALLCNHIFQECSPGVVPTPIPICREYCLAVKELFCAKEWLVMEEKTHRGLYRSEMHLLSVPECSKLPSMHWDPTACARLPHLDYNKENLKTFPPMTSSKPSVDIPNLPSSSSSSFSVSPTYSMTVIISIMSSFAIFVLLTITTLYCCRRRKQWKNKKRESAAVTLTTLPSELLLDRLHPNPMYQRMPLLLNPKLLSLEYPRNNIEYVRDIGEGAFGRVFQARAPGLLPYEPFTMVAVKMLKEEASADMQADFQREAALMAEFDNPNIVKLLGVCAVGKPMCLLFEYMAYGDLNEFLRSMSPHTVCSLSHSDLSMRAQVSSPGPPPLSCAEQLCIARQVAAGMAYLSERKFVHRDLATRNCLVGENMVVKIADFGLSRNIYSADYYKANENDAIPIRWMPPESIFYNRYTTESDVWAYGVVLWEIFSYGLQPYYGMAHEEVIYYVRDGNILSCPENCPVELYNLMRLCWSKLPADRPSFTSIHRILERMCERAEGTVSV
As to conditions: at 1 µM.

The target in assay [2] is Platelet-derived growth factor receptor alpha (Homo sapiens) (UniProt P16234). Conditions: at 0.1 µM.
The target is the same in assay [3]. As to conditions: at 1 µM.
In assay [4] the test system is Platelet-derived growth factor receptor alpha (Homo sapiens), P16234 [D842V]. Conditions: at 0.1 µM.
The test system is the same in assay [5]. As to conditions: at 1 µM.
The test system of assay [6] is Platelet-derived growth factor receptor alpha (Homo sapiens), P16234 [T674I]. As to conditions: at 0.1 µM.
Assay [7] has the same test system. As to conditions: at 1 µM.
Assay [8] concerns Platelet-derived growth factor receptor alpha (Homo sapiens), P16234 [V561D]. Conditions: at 0.1 µM.
The test system is the same in assay [9]. Conditions: at 1 µM.
For assay [10], the target named is Platelet-derived growth factor receptor beta (Homo sapiens) (UniProt P09619). Conditions: at 0.1 µM.
Assay [11] has the same target. As to conditions: at 1 µM.
Assay [12] has as its target Tyrosine-protein kinase FRK (Homo sapiens) (UniProt P42685). As to conditions: at 0.1 µM.
Assay [13] shares this target. Conditions: at 1 µM.
Assay [14] addresses Protein-tyrosine kinase 2-beta (Homo sapiens) (UniProt Q14289). As to conditions: at 0.1 µM.
For assay [15] the target is unchanged. Conditions: at 1 µM.
Assay [16] addresses Proto-oncogene tyrosine-protein kinase receptor Ret (Homo sapiens) (UniProt P07949). Conditions: at 0.1 µM.
Assay [17] has the same target. As to conditions: at 1 µM.
Assay [18] relates to Proto-oncogene tyrosine-protein kinase receptor Ret (Homo sapiens), P07949 [V804L]. Conditions: at 0.1 µM.
Assay [19] has the same test system. As to conditions: at 1 µM.
The test system of assay [20] is Proto-oncogene tyrosine-protein kinase receptor Ret (Homo sapiens), P07949 [Y791F]. Conditions: at 0.1 µM.

Each structure is given as a SMILES string.

Sequence of Platelet-derived growth factor receptor alpha (Homo sapiens), P16234 [T674I] (P16234 whole entry T674I): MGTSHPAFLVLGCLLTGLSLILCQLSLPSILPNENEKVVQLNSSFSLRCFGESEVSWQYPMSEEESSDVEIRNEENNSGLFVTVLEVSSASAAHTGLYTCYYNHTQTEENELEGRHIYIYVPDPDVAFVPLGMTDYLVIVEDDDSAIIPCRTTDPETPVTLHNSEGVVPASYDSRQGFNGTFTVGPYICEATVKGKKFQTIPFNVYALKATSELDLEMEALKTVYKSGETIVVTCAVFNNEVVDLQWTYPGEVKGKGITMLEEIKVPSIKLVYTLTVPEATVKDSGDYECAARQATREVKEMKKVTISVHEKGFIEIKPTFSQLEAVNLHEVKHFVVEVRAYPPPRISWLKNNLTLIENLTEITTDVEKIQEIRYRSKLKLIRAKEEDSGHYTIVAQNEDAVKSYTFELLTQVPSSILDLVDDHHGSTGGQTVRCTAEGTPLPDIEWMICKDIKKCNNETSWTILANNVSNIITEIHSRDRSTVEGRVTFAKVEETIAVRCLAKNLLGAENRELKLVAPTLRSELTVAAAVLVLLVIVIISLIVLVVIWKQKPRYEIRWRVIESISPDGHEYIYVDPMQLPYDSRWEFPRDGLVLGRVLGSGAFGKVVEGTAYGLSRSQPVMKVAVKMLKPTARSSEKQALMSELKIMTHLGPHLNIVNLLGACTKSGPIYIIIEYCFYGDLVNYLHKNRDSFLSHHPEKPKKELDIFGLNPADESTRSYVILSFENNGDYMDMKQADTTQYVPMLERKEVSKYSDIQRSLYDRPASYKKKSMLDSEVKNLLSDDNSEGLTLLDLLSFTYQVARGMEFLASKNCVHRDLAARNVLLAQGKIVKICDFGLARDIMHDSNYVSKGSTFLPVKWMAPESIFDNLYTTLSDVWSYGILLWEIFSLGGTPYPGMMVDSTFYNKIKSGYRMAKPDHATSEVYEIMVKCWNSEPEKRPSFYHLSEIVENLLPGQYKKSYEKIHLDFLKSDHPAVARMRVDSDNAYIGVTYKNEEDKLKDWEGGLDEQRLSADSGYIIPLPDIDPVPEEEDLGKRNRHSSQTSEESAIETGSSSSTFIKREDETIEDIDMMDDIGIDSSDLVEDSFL
Sequence of Protein-tyrosine kinase 2-beta (Homo sapiens) (Q14289 whole entry, looked up): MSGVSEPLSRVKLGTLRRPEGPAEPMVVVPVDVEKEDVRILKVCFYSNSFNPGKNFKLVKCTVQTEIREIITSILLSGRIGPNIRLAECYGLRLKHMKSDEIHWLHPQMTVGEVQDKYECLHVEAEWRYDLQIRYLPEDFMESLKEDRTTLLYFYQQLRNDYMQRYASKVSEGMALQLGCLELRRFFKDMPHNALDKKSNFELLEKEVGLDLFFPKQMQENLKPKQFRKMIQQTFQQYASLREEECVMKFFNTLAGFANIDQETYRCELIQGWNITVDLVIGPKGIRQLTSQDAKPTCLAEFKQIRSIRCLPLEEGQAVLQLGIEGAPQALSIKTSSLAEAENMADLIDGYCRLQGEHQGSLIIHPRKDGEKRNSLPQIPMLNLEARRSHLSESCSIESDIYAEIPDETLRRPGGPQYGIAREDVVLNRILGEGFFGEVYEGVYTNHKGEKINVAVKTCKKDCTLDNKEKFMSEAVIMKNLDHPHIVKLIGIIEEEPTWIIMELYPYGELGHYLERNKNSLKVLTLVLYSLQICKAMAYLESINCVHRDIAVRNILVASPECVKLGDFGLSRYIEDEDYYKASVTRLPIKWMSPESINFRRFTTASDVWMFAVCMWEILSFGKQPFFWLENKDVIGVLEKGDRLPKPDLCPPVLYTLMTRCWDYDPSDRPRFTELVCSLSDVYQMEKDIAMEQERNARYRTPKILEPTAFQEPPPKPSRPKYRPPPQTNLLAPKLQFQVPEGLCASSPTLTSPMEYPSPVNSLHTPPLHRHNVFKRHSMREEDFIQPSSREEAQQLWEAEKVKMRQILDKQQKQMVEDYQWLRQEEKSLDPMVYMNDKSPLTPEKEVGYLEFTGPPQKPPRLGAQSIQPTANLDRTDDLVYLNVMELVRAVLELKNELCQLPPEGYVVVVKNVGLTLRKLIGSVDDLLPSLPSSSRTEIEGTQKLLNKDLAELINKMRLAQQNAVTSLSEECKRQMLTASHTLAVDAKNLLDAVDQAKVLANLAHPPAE
Sequence of Platelet-derived growth factor receptor alpha (Homo sapiens) (P16234 whole entry): as the sequence (P16234 whole entry T674I) above, with I674T counted along it
Sequence of Platelet-derived growth factor receptor beta (Homo sapiens) (P09619 whole entry): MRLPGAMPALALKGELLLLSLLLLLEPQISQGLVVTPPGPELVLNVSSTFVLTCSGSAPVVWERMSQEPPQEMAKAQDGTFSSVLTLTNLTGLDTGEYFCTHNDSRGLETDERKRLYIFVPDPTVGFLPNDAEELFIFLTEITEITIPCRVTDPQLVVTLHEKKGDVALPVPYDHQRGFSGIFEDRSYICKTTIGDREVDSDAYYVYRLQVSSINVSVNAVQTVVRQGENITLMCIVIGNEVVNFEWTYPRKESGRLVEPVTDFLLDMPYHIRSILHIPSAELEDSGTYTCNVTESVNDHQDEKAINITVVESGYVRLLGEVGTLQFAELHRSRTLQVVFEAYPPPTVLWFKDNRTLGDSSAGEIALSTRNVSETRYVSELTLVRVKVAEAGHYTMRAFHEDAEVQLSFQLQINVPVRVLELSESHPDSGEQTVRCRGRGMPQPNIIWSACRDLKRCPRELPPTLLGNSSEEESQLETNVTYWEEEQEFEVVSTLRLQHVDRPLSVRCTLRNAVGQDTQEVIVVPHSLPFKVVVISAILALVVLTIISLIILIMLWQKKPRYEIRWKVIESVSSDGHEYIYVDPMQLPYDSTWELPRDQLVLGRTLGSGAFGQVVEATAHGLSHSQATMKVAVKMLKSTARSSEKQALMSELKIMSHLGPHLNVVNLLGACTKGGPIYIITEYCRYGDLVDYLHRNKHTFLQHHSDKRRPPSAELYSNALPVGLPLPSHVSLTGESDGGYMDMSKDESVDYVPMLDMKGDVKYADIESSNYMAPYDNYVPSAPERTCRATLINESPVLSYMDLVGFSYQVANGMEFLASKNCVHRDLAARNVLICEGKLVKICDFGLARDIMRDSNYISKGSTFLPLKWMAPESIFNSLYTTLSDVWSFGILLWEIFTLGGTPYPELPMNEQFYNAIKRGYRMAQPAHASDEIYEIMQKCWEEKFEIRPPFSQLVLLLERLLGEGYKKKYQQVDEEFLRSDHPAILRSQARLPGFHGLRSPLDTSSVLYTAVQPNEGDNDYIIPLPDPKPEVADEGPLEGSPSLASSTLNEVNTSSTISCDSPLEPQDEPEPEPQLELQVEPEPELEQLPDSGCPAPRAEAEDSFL
Sequence of Tyrosine-protein kinase FRK (Homo sapiens) (P42685 whole entry): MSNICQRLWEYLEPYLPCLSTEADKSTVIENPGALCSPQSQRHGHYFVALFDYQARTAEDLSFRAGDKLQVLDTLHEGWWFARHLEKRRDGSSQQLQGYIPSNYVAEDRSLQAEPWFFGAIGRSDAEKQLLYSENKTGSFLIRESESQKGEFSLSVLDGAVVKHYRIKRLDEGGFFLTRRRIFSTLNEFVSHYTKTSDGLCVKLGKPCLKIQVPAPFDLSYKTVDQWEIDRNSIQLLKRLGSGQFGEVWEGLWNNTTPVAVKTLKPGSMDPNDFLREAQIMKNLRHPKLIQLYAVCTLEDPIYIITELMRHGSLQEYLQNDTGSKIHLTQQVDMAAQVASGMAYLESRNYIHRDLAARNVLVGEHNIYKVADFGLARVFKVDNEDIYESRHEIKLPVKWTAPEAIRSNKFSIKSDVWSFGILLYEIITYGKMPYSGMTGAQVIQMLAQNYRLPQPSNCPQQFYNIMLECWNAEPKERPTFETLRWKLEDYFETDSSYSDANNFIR

Usually inhibition stands for the change of the read-out against control, counted positive when it falls. In the case of `NCc1ccc(-c2nc(-c3ccc(Cl)c(O)c3)c(-c3ccncc3)[nH]2)cc1`, the inhibition in [1] was determined as 2.08%; in assay [2], 6.86%; in assay [3] it was 25.6%; in [4], 6.11%; in assay [5], 31%; in [6], 2.74%. Further, the inhibition in [7] was 2.2%; in assay [8], 5.6%; in [9], 25.9%; in assay [10] it was 7.07%; in assay [11], 31%; in assay [12], 5.22%. In addition, the inhibition is 35.3% in assay [13]; 3.97% in assay [14]; -0.14% in [15]; 47.6% in assay [16]; 76.6% in assay [17]; 1.17% in [18]. The figures for the inhibition in [19] and in assay [20] were 7.47% and 39.5%, respectively.
Turning to `CS(=O)(=O)CCNCc1ccc(-c2ccc3ncnc(Nc4ccc(OCc5cccc(F)c5)c(C(F)(F)F)c4)c3c2)o1`, the inhibition came out at 2.72% in assay [1]; 2.57% in [2]; 6.52% in assay [3]; 2.53% in [4]; 4.33% in assay [5]; 5.78% in assay [6]. Also, the inhibition in [7] was 5.59%; in assay [8] it was 3.25%; in [9], 3.17%; in [10], -0.33%; in [11], 1.85%; in assay [12], 2.17%. The inhibition in [13] was 3.48%; in assay [14], 9.54%; in assay [15], 10.4%; in assay [16], 6.1%; in [17], 3.78%; in [18] it was 1.9%. For the same compound, the values for the inhibition in [19] and in assay [20] were 4.58% and 2.66%, respectively.
Turning to `COc1cc2ncn(-c3cc(OCc4ccccc4Cl)c(C(N)=O)s3)c2cc1OC`, the inhibition was determined as 21.2% in assay [1]; 46.7% in assay [2]; 90.5% in assay [3]; 30.4% in assay [4]; 82.2% in assay [5]; 9.35% in assay [6]. Also, the inhibition in assay [7] worked out at 69.7%; in assay [8], 39.1%; in [9], 83.3%; in assay [10] it was 41%; in assay [11], 86.5%; in [12], 2.63%. Besides, the inhibition in [13] is 2.45%; in [14] it was -1.12%; in assay [15], 6.28%; in [16] it was 17.7%; in assay [17], 60.8%; in assay [18] it was 4.73%. The inhibition in assay [19] is 26.9%; in assay [20], 20.7%.
Regarding `CCCN1CCC=C(c2ccc(Nc3nc(Nc4ccccc4C(N)=O)c4cc[nH]c4n3)c(C)c2)C1`, the inhibition in assay [1] is 20.5%; in assay [2] it was 9.67%; in assay [3], 40.6%; in [4], 2.55%; in assay [5] it was 24.2%; in assay [6], 4.99%. Further, the inhibition in [7] was 9.94%; in [8] it was 5.63%; in [9], 28.7%; in [10], 8.75%; in assay [11] it was 37.2%; in [12], 1.94%. Further, the inhibition in assay [13] amounted to 4.17%; in [14], 78%; in assay [15], 94.9%; in assay [16] it was 5.97%; in assay [17], 24.3%; in assay [18] it was 18.6%. The inhibition in assay [19] is 58.3%; in assay [20], 9.36%.
Regarding `COc1ccc(COc2ccc(Cc3cnc(N)nc3N)cc2OC)cc1`, the inhibition was 9.52% in assay [1]; 10.9% in assay [2]; 15.7% in assay [3]; 0.95% in [4]; 1.88% in assay [5]; 2.62% in [6]. Also, the inhibition is 1.3% in assay [7]; 2.4% in [8]; 5.93% in [9]; 8.68% in assay [10]; 10% in [11]; -0.22% in [12]. Besides, the inhibition in [13] is 2.07%; in assay [14] it was -3.39%; in assay [15], -2.43%; in assay [16], 9.65%; in assay [17] it was 9.77%; in assay [18] it was 6.53%. The inhibition in [19] came out at 9.69%; in assay [20], 12.4%.
As to `COc1cc(C)c(NC(=O)CN(C)C)cc1Nc1nc(Nc2cccc(F)c2C(N)=O)c2cc[nH]c2n1`, the inhibition in [1] was 28.9%; in assay [2], 7.3%; in [3] it was 16.9%; in assay [4] it was 1.18%; in [5], 3.96%; in assay [6] it was 0.9%. Besides, the inhibition in assay [7] is 3.29%; in assay [8], 1.13%; in assay [9], 10.8%; in assay [10], 2.12%; in assay [11], 15%; in [12], 0.21%. In addition, the inhibition in [13] stood at 1%; in assay [14], 93.1%; in [15] it was 98%; in assay [16], 1.91%; in assay [17], 5.56%; in assay [18], 4.41%. Further, the inhibition came to 20.7% in assay [19] and 5.09% in assay [20].
Turning to `CCn1c(-c2nonc2N)nc2c(C#CC(C)(C)O)nc(CN3CCCC3)cc21`, the inhibition amounted to 4.26% in assay [1]; 7.83% in assay [2]; 13.1% in [3]; 3.09% in [4]; 5.71% in assay [5]; 2.75% in assay [6]. In addition, the inhibition in [7] was 0.39%; in assay [8] it was 2.19%; in assay [9], 6.46%; in assay [10] it was 3.33%; in assay [11], 12.2%; in [12], 0.91%. Besides, the inhibition in assay [13] was -0.12%; in [14] it was -0.18%; in assay [15] it was -7.23%; in [16] it was -0.08%; in assay [17], 9.99%; in assay [18], 0.92%. In addition, the inhibition in assay [19] was determined as 4.79%; in assay [20], 5.91%.

The values above are taken from ChEMBL document CHEMBL1961873, “Compounds: GSK PKIS; Assays: Nanosyn kinase panel” (2012).
